# Source: PubChem BioAssay (NCI)
# This is part of a sample that, as a whole, favours compounds with a hit. Of some 83,000 tested, about 20% had one in any assay.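 48-hour exposure, single concentration, 96-well plates; percent growth endpoint where 0 means no net growth. Active: below 10.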 Unmarked numbers belong to inactive results. Calls of active or inactive are those of the source.
# Test system: HCT-15 colon
# Test: NCI-60 one-dose screen, 48 h (100 = growth as untreated, 0 = no growth, -100 = all killed)
# Settings: 10 µM unless noted
row,Compound,growth
1,CC(=O)CCC(=O)OCc1cc(=O)c(O)co1,98.2%
2,O=C(c1nc2ccccc2[nH]1)C1C(c2ccc(Cl)cc2)C2CC3CCCC[C@H]3N2[C@@]12C(=O)Nc1cc(Cl)ccc12 (stereo partly specified),30.2%
3,COc1cccc(-c2nc3occn3c2-c2ccnc(NCCNS(=O)(=O)c3cccc4ccccc34)n2)c1,103%
4,COc1cc(-c2n/c(=C\c3c(O)[nH]c4ccc(Cl)cc34)cc3c2=Nc2ccccc2-3)ccc1F,46.4%
5,NNC(=O)c1ccc(-n2nc(-c3ccccc3)c3ccccc32)cc1,57.6%
6,O=C1Nc2cc(-c3cccc(O)c3)ccc2/C1=C/c1ccc[nH]1,9.89% (active)
7,COc1cccc(/C=N/NC(=O)c2cnn3c2NC(c2ccccc2)C3)c1Oc1ccccc1 (stereo unspecified),49.8%
8,S=c1cc(S)c2cc(Br)ccc2[nH]1,99.8%
9,O=C(NCCc1ccccc1)Nc1ccc2cc3ccc(NC(=O)NCCc4ccccc4)cc3nc2c1,97.1%
10,CCN(CC)CCCC(C)Nc1cc(O)cc2cccnc12 (stereo unspecified),102%
11,CCOC(=O)C1=C(C)NC(SCc2cc(=O)oc3ccc(F)cc23)=N[C@@H]1c1cccc2ccccc12,93%
12,COc1ccc(C(=O)c2cc(OC)c(OC)c(OC)c2)cc1O,3.56% (active)
13,CCCOC(=O)N[C@H]1CCc2c(Cl)c(OC)c(OC)c(OC)c2-c2ccc(SC)c(=O)cc21,12.9%
14,Cc1ccc(/C=N/NC(=O)CSc2nc3ccccc3c(=O)n2Cc2ccc(S(N)(=O)=O)cc2)cc1,89.3%
15,O=C(CCN1CCCC1)Nc1ccc2c(NCCCCc3ccccc3)c3ccccc3nc2c1,17%
16,CSc1nc2sc3cccc(Cl)c3n2c(=N)c1C#N,111%
17,C#CCNC(=O)c1cccc2c1cc(C)n2-c1nc2c(c(NCc3ccccc3)n1)CCCC2,-60.1% (active)
18,Cc1ccc(S(=O)(=O)NNC(=O)/C(=C\c2ccc(Cl)cc2)c2nc3ccccc3s2)cc1,79.5%
19,O=[N+]([O-])CC(c1ccccc1)c1c[nH]c2ccccc12 (stereo unspecified),26.5%

row,Compound,growth
1,Nc1nc(Nc2ccccc2SSc2ccccc2Nc2nc(N)nc(-c3ccc(C(F)(F)F)cc3)n2)nc(-c2ccc(C(F)(F)F)cc2)n1,17.2%
2,CCCCCC(=O)Oc1ccc(/C(=C(\C)c2ccccc2)c2ccc(OCCN3CCCCC3)cc2)cc1,58.5%
3,C/C(=N\Nc1cc(C)nc2ccc(Br)cc12)c1ccc([N+](=O)[O-])cc1,21.7%
4,COc1cccc(-c2ccc3c(c2)NC(=O)/C3=C\c2ccc[nH]2)c1,20.7%
5,CCC(=O)Oc1ccc(/C(=C(\C)c2ccccc2)c2ccc(OCCN3CCCCC3)cc2)cc1,58.6%
6,COc1cc(CC(=O)c2ccc(O)c(OC)c2)ccc1O,110%
7,Brc1ccc2[nH]cc(-c3cncn3CCc3ccccc3)c2c1,52.8%
8,CCNC(=O)Oc1ccc(/C(=C(\C)c2ccccc2)c2ccc(OCCCN(C)C)cc2)cc1,52.1%
9,O=C(/C=C/c1ccc(F)cc1)c1ccc(NC(=O)N2CCN(c3cc4c(cc3F)c(=O)c(C(=O)O)cn4C3CC3)CC2)cc1,101%
10,O=S(=O)(NCCNc1nccc(-c2c(-c3cccc(O)c3)nc3occn23)n1)c1ccccc1,103%
11,COc1ccc(C(=O)c2cc(C)c(OC)c(C)c2)c(OC)c1N(C(=O)CCl)C(=O)CCl,4.71% (active)
12,O=C(/C=C/c1ccc[nH]1)c1ccc(-n2ccc(C(F)(F)F)n2)c(F)c1,85%
13,COc1ccc(C(=O)C2C(C#N)C(C#N)C3c4ccccc4C=CN23)cc1 (stereo unspecified),94.5%
14,c1ccc(-c2cn3c(ccc4ccccc43)n2)cc1,30.6%
15,CNC(=O)c1cccc(Cn2nc(C)c(NC(=O)c3ccc(COc4ccc(C(F)(F)F)cc4C)cc3)c2C)n1,49.4%
16,COc1ccc(OC)c(-c2cc(-c3ccc(Cl)cc3)c3c(N)c(C(=O)c4ccc(Cl)cc4)sc3n2)c1,106%
17,CCCOc1ccc(/C=N/Nc2cc(C)nc3ccc(Cl)cc23)cc1,-44.4% (active)
18,O=C(Cc1ccccc1)NNc1nc(Cl)nc(N2CCN(C(c3ccccc3)c3ccccc3)CC2)n1,44.7%
19,C#CCNC(=O)[C@H](Cc1ccccc1)NC(=O)[C@]12CC[C@@H](C(=C)C)[C@@H]1[C@H]1CC[C@@H]3[C@@]4(C)CCC(=O)C(C)(C)[C@@H]4CC[C@@]3(C)[C@]1(C)CC2,70.7%

# Test system: HT29 colon
# Test: as above
# Settings: 10 µM unless noted
row,Compound,growth
1,CC(=O)CCC(=O)OCc1cc(=O)c(O)co1,101%
2,O=C(c1nc2ccccc2[nH]1)C1C(c2ccc(Cl)cc2)C2CC3CCCC[C@H]3N2[C@@]12C(=O)Nc1cc(Cl)ccc12 (stereo partly specified),26%
3,COc1cccc(-c2nc3occn3c2-c2ccnc(NCCNS(=O)(=O)c3cccc4ccccc34)n2)c1,96.7%
4,COc1cc(-c2n/c(=C\c3c(O)[nH]c4ccc(Cl)cc34)cc3c2=Nc2ccccc2-3)ccc1F,-10.3% (active)
5,NNC(=O)c1ccc(-n2nc(-c3ccccc3)c3ccccc32)cc1,103%
6,O=C1Nc2cc(-c3cccc(O)c3)ccc2/C1=C/c1ccc[nH]1,83.3%
7,COc1cccc(/C=N/NC(=O)c2cnn3c2NC(c2ccccc2)C3)c1Oc1ccccc1 (stereo unspecified),41.5%
8,S=c1cc(S)c2cc(Br)ccc2[nH]1,96.9%
9,O=C(NCCc1ccccc1)Nc1ccc2cc3ccc(NC(=O)NCCc4ccccc4)cc3nc2c1,31.4%
10,CCN(CC)CCCC(C)Nc1cc(O)cc2cccnc12 (stereo unspecified),44.4%
11,CCOC(=O)C1=C(C)NC(SCc2cc(=O)oc3ccc(F)cc23)=N[C@@H]1c1cccc2ccccc12,98.5%
12,COc1ccc(C(=O)c2cc(OC)c(OC)c(OC)c2)cc1O,14.7%
13,CCCOC(=O)N[C@H]1CCc2c(Cl)c(OC)c(OC)c(OC)c2-c2ccc(SC)c(=O)cc21,14.7%
14,Cc1ccc(/C=N/NC(=O)CSc2nc3ccccc3c(=O)n2Cc2ccc(S(N)(=O)=O)cc2)cc1,86.3%
15,O=C(CCN1CCCC1)Nc1ccc2c(NCCCCc3ccccc3)c3ccccc3nc2c1,6.39% (active)
16,CSc1nc2sc3cccc(Cl)c3n2c(=N)c1C#N,113%
17,C#CCNC(=O)c1cccc2c1cc(C)n2-c1nc2c(c(NCc3ccccc3)n1)CCCC2,0.876% (active)
18,Cc1ccc(S(=O)(=O)NNC(=O)/C(=C\c2ccc(Cl)cc2)c2nc3ccccc3s2)cc1,106%
19,O=[N+]([O-])CC(c1ccccc1)c1c[nH]c2ccccc12 (stereo unspecified),12.5%

row,Compound,growth
1,Nc1nc(Nc2ccccc2SSc2ccccc2Nc2nc(N)nc(-c3ccc(C(F)(F)F)cc3)n2)nc(-c2ccc(C(F)(F)F)cc2)n1,93.3%
2,CCCCCC(=O)Oc1ccc(/C(=C(\C)c2ccccc2)c2ccc(OCCN3CCCCC3)cc2)cc1,8.87% (active)
3,C/C(=N\Nc1cc(C)nc2ccc(Br)cc12)c1ccc([N+](=O)[O-])cc1,37.3%
4,COc1cccc(-c2ccc3c(c2)NC(=O)/C3=C\c2ccc[nH]2)c1,23.6%
5,CCC(=O)Oc1ccc(/C(=C(\C)c2ccccc2)c2ccc(OCCN3CCCCC3)cc2)cc1,8.78% (active)
6,COc1cc(CC(=O)c2ccc(O)c(OC)c2)ccc1O,94.3%
7,Brc1ccc2[nH]cc(-c3cncn3CCc3ccccc3)c2c1,65.6%
8,CCNC(=O)Oc1ccc(/C(=C(\C)c2ccccc2)c2ccc(OCCCN(C)C)cc2)cc1,9.13% (active)
9,O=C(/C=C/c1ccc(F)cc1)c1ccc(NC(=O)N2CCN(c3cc4c(cc3F)c(=O)c(C(=O)O)cn4C3CC3)CC2)cc1,98%
10,O=S(=O)(NCCNc1nccc(-c2c(-c3cccc(O)c3)nc3occn23)n1)c1ccccc1,38.1%
11,COc1ccc(C(=O)c2cc(C)c(OC)c(C)c2)c(OC)c1N(C(=O)CCl)C(=O)CCl,3.24% (active)
12,O=C(/C=C/c1ccc[nH]1)c1ccc(-n2ccc(C(F)(F)F)n2)c(F)c1,92.5%
13,COc1ccc(C(=O)C2C(C#N)C(C#N)C3c4ccccc4C=CN23)cc1 (stereo unspecified),84.4%
14,c1ccc(-c2cn3c(ccc4ccccc43)n2)cc1,19.8%
15,CNC(=O)c1cccc(Cn2nc(C)c(NC(=O)c3ccc(COc4ccc(C(F)(F)F)cc4C)cc3)c2C)n1,42%
16,COc1ccc(OC)c(-c2cc(-c3ccc(Cl)cc3)c3c(N)c(C(=O)c4ccc(Cl)cc4)sc3n2)c1,91.1%
17,CCCOc1ccc(/C=N/Nc2cc(C)nc3ccc(Cl)cc23)cc1,-6.94% (active)
18,O=C(Cc1ccccc1)NNc1nc(Cl)nc(N2CCN(C(c3ccccc3)c3ccccc3)CC2)n1,72.6%
19,C#CCNC(=O)[C@H](Cc1ccccc1)NC(=O)[C@]12CC[C@@H](C(=C)C)[C@@H]1[C@H]1CC[C@@H]3[C@@]4(C)CCC(=O)C(C)(C)[C@@H]4CC[C@@]3(C)[C@]1(C)CC2,52.9%
